Rows were chosen to be rich in hits. Some 2.2% of all compounds tested hit in one or more screens of this group.
hiPSC survival: enhancers of human iPSC single-cell survival. hiPSC single-cell survival, ATPlite luminescence; 100% = ROCK inhibitor wells, 0% = DMSO. survival enhancement, % at 20 µM. 0.044% of 360,000 active. AID 602274; in the data active = survival enhancement above about 18%;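 also: cells exposed to compounds for 16 hours before the ATP read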
PPC-1+TRAIL kill: compounds killing PPC-1 cancer cells with TRAIL present (potentiator screen, no TRAIL-free arm); PPC-1 cells + TRAIL, ATPLite viability luminescence; cell killing (% activity), % at 4 µM or 5 µM; 0.41% of 220,000 active;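 active = cell killing above 50% in the first pass at 4 µM, then a duplicate retest at 5 µM averaging 50% or more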;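 also: plate controls were cells with TRAIL plus DMSO for no effect and medium-only wells lacking cells for full effect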
KKLEB cytotox: counter-screen for CF NF-kB inhibitors: cytotoxicity; activity change (cytotoxicity), % at 5 µM; 0.36% of 360,000 active; KKLEB CF airway cells viability, ATPlite luminescence, overnight; hits give low values; cells stimulated with P. aeruginosa culture filtrate; AID 602141;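 active = corrected activity change at or below -50% at 5 µM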
C8 TRAIL sens: sensitizes caspase-8 expressing cells to TRAIL; 1% of 360,000 active; NB7+C8 cells + TRAIL, ATPlite viability luminescence; AID 624354; inhibition (viability loss, TRAIL sensitization), % at 10 µM;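 active = compounds causing at least 50% loss of cell viability in the single-dose screen, relative to plate controls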
HIF-2a inh: blocks HIF-2a reporter activity; 0.72% of 360,000 active; inhibition, % at 18.8 µM; 786-0 RCC cells HIF-2a reporter, luciferase luminescence, overnight;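 active = inhibition of the luminescence signal of 40% or more relative to plate controls, in a single-dose primary screen at 18.75 µM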
CF NFkB inh: blocks PAF-induced NF-kB reporter in cystic fibrosis cells; KKLEB NF-kB-GFP reporter, GFP fluorescence overnight; inhibition, % at 5 µM; 0.86% of 360,000 active;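 active = at least 50% inhibition at 5 µM, scaled per plate between neutral and stimulator controls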;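 also: PAF is a Pseudomonas aeruginosa culture filtrate used as stimulus; plate controls were PAF-stimulated DMSO wells for no effect and unstimulated DMSO wells for full effect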
* hit, by the source's call; nt = not tested or not shown.

SMILES | hiPSC survival | PPC-1+TRAIL kill | KKLEB cytotox | C8 TRAIL sens | HIF-2a inh | CF NFkB inh
CC(C)(C)NC(=O)NC(=O)Cn1ccsc1=N | 0 | 25 | 3 | -4 | 13 | -2
O=C(/C=C/c1ccc([N+](=O)[O-])cc1)OCC(=O)N1CCCC1 | 3 | nt | -6 | -6 | -2 | -42
CCNC(=S)N1CCN(c2ccccn2)CC1 | 2 | 12 | -8 | -4 | 13 | -11
C=CCC[C@@H](Cc1ccc(F)cc1)C(=O)OC[C@@H]1CCCN1C(=O)[C@@H](CC=C)CC(=O)N[C@@H](CO)Cc1ccccc1 | -3 | nt | 3 | 0 | -6 | 21
CCOC(=O)C[C@H]1c2cc(F)ccc2S(=O)(=O)N1Cc1ccc(OC)cc1 | 2 | nt | -17 | 8 | -10 | 32
COc1cc(OC)cc(C(=O)Nc2cccc(-c3ccc(N4CCOCC4)nn3)c2)c1 | 0 | nt | -5 | 46 | -158 | -8
COc1ccc(/C=C2\Oc3ccccc3C2=O)cc1 | -3 | nt | -22 | 72* | -39 | -25
CCC(O)(c1ccc(OC)cc1)C(CN1CCOCC1)c1ccccc1 (centres undefined) | 0 | 18 | -1 | 1 | 13 | -4
CC(C)Oc1ccc(C(=O)NC2=NCCS2)cc1 | -1 | 34 | 6 | 59* | -105 | -9
CCN(CC)C(=O)c1ccc(COc2ccc(Cl)c(C)c2)o1 | 0 | nt | -22 | -2 | -185 | 15
Cc1cc(NC(=O)c2ccc(S(=O)(=O)N3CCCC3)cc2)nc2c1c(=O)oc1ccccc12 | -1 | 20 | -54* | 55* | -24 | 47
Cc1ccc(Nc2nc(-c3cccs3)cs2)nc1 | -5 | 30 | -23 | 65* | 2 | -18
CC(C)(C)OC(=O)NCCCCCc1cn([C@@H](CO)C(=O)NCCCCCCCCCCC(=O)N2CCN(C(=O)OC(C)(C)C)CC2)nn1 | -3 | nt | 5 | 60* | -64 | 8
O=C(CCl)N1CCCC1c1ccc2c(c1)OCCO2 (centres undefined) | 1 | nt | -15 | 65* | 23 | 27
CCN(C(=O)CSc1cccc[n+]1[O-])C1CCCCC1 | -1 | nt | 4 | -16 | 13 | -7
CC[C@@H]1C=C(C(=O)O)[C@H](c2ccc(OC)c(OC)c2)N1S(=O)(=O)c1ccc(C)cc1 | -1 | nt | -3 | -14 | 6 | -7
CCc1ccc(Nc2nnc(SCC(=O)c3c(N)n(C4CC4)c(=O)[nH]c3=O)s2)cc1 | -3 | nt | -27 | 61* | -52 | 11
CC(C)Cc1cc(C(=O)Nc2sc3c(c2C#N)CCC3)no1 | 6 | 0 | 9 | -3 | -74 | -4
COc1ccc(C(=O)/C=C/Nc2ccccn2)c(OC)c1 | -1 | 15 | -1 | 9 | -242 | 8
O=C(NC12CC3CC(CC(C3)C1)C2)c1ccc(Br)o1 | 1 | nt | -6 | -10 | -23 | -8
COc1ccc(-c2cc(=O)c3c(O)cc(O)cc3o2)cc1 | 0 | nt | -7 | 23 | -121 | 68*
CC(C)Sc1ccccc1C(=O)Nc1ccc2c(c1)n(C)c(=O)n2C | 0 | nt | 2 | -12 | 3 | -43
N/C(=N\OC(=O)c1ccccc1Cl)c1cccnc1 | 1 | 29 | 0 | 69* | -222 | -11
CCOC(=O)/C=C/C(=O)Nc1cccc([N+](=O)[O-])c1 | 0 | 11 | -45 | -30 | 4 | 88*
CCc1ccccc1NC(=O)C(CC)Sc1nc2cc3c(cc2c(=O)n1Cc1ccco1)OCO3 (centres undefined) | 5 | 7 | 1 | 36 | 4 | -3
SMILES | hiPSC survival | PPC-1+TRAIL kill | KKLEB cytotox | C8 TRAIL sens | HIF-2a inh | CF NFkB inh
COc1ccccc1N1CCN(c2nc3ccccc3nc2C(C#N)C(=O)OC(C)C)CC1 (centres undefined) | 3 | 3 | -7 | 12 | 12 | 20
COc1cccc(N2C(N)=NC(N)=NC2(C)C)c1 | 2 | 26 | -3 | 85* | 15 | -6
Cc1cc(C(=O)COc2ccccc2C(N)=O)c(C)n1CC1CCCO1 (centres undefined) | -1 | 7 | -17 | 26 | -75 | -6
O=C(COc1ccc2c(c1)OCO2)Nc1nccs1 | -1 | nt | -5 | 53* | -35 | 2
CC(=O)Nc1cccc(/C(C)=N/N2C(C)CCCC2C)c1 (centres undefined) | 0 | nt | -8 | 3 | 13 | 14
Cc1ccc(S(=O)(=O)Nc2ccccc2C(=O)Nc2nc(-c3ccc(F)cc3)cs2)cc1 | 2 | 25 | -58* | 53* | 9 | 49
Cc1cc(C(=O)CCl)c(C)n1-c1cccc([N+](=O)[O-])c1 | -2 | -4 | -19 | -1 | 7 | 31
Cc1ccc(NC(=O)C2(C)CCN2C(=O)Cc2cc(F)ccc2F)cc1 (centres undefined) | -1 | nt | -18 | -3 | 2 | 24
ClC1=C(Cl)C(Cl)=C(Cl)C1=C/C=C/c1ccccc1 | 4 | 31 | -94* | 44 | -18 | 91*
CC1=NN(c2ccccc2)C(=O)/C1=C/N(C)C | 0 | 27 | 0 | 8 | 3 | 7
NS(=O)(=O)c1ccc(CCNC(=O)C2CCCN2S(=O)(=O)c2cccc3nsnc23)cc1 (centres undefined) | 0 | nt | 7 | 12 | 3 | 0
Cc1cc(C(=O)Nc2sc3c(c2C#N)CCCC3)no1 | -1 | 20 | -7 | 52* | -244 | -6
COC(=O)c1cc(C(=O)OCC(=O)N(C)c2ccccc2)cc([N+](=O)[O-])c1 | 0 | nt | 3 | 4 | 8 | -12
Cc1ccccc1C(=O)O/N=C(\N)c1ccncc1 | -1 | 13 | 4 | 52* | -217 | -6
Cc1ccc(Sc2ncnc(N)c2[N+](=O)[O-])cc1 | -1 | 2 | 1 | -5 | -18 | 34
O=C(Nc1nc2c(s1)CCCC2)c1ccc(Br)o1 | -2 | 36 | 0 | 57* | -207 | -13
Cc1ccc(C(=O)O/N=C(\N)c2ccc(Br)cc2)cc1 | -2 | 24 | 18 | 81* | -253 | -23
COc1ccc(-c2cc(C(F)(F)F)nc(SCC(=O)Nc3sc4c(c3C#N)CCC4)n2)cc1 | -1 | 11 | -61* | -10 | 3 | 44
Cc1c(C(=O)Nc2cccnc2)oc2ccc(Br)cc12 | 0 | nt | -3 | 50* | -329 | -31
CCCCNc1c(-c2cccc(-c3cc(C(C)=O)cs3)c2)nc2ccc(C)cn12 | -3 | nt | -93* | 30 | -174 | 83*
COc1cccc(-c2nnc(-c3ccco3)o2)c1 | -2 | 18 | -4 | 20 | -132 | 9

Bioassay records: PubChem BioAssay, Sanford-Burnham Center for Chemical Genomics
